Drawing on PubChem BioAssay, this text covers z-score and composite z-score for 5 compounds.

Activity calls are given as the source filed them.

Assay [1] in a line: optical density shifts of acrAB sulA E. coli – strain DRC41, OD650, 48 h, E. coli filamentation inducer project, primary screen (AID 1152).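 Note: E. coli MC1000 strain DRC41 lacking acrAB efflux pump and sulA.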 The conditions noted are these: higher = more signal, called active from +8 up or from −8 down.
The nature of assay [2]: probe aLefty1 binding on compound microarray – biochemical, small-molecule microarray, 635/667 nm fluorescence, primary screen (AID 1153).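 Note: score merges spot fluorescence with signal-to-noise ratio from the scanned slide images.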 To be noted: higher = more signal.
Assay [3] in a line: plasmodial surface anion channel blockers, osmotic lysis – cell-based, P. falciparum Indochina, OD700, 1 h, primary screen (AID 1154). The conditions noted are these: P. falciparum Indochina infected RBC osmotic lysis, higher = more signal, called active from +8 up or from −8 down.
Assay [4] is described as follows: plasmodial surface anion channel blockers, osmotic lysis – cell-based, P. falciparum Indochina, OD700, 2 h, primary screen (AID 1155).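 Note: lysis reports solute entry through the parasite surface anion channel PSAC.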 The conditions noted are these: P. falciparum Indochina infected erythrocytes, higher = more signal, called active from +8 up or from −8 down.
Assay [5] can be described thus: changes in parasitized red cell lysis, either direction – P. falciparum Indochina, OD700, 3 h, PSAC antagonist project, primary screen (AID 1156). The conditions noted are these: P. falciparum-infected erythrocytes, osmotic lysis, higher = more signal, called active from +8 up or from −8 down.
Assay [6] in a line: plasmodial surface anion channel blockers, osmotic lysis – cell-based, P. falciparum Indochina, OD700, 18 h, primary screen (AID 1157). To be noted: P. falciparum Indochina infected erythrocytes, osmotic lysis OD700, 18 h; higher = more signal, called active from +8 up or from −8 down.
The nature of assay [7]: S6 kinase pathway phospho-S6 level changes – cell-based, A549, cytoblot, luminescence, serum-stimulated, primary screen (AID 1158).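 Note: serum-stimulated A549 lung adenocarcinoma cells; signal is phosphorylated S6 detected by cytoblot immunostaining with HRP secondary.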 To be noted: 5 h, higher = more signal.
Assay [8] has as its target NADPH oxidase 2 (Homo sapiens) (UniProt P04839). The assay is described as follows: compounds shifting NOX2 Amplex Red fluorescence – cell-based, HEK293-NOX2, PMA-stimulated, NOX inhibitor project, primary screen (AID 1159). Note: test concentration not given here. To be noted: 45 min, higher = more signal, called active from +8 up or from −8 down.
The target in assay [9] is NADPH oxidase 4 (Homo sapiens) (UniProt Q9NPH5). Briefly: compounds shifting NOX4 Amplex Red fluorescence – cell-based, HEK293-NOX4, tetracycline-induced, NOX inhibitor project, primary screen (AID 1160). To be noted: HEK293-NOX4, Amplex Red H2O2 fluorescence, 45 min; higher = more signal, called active from +8 up or from −8 down.
In assay [10] the target is NADPH oxidase 5 (Homo sapiens) (UniProt Q96PH1). The assay is described as follows: compounds shifting NOX5 Amplex Red fluorescence – cell-based, HEK293-NOX5, NOX inhibitor project, primary screen (AID 1161). To be noted: HEK293-NOX5, ionomycin, 45 min, higher = more signal.
The nature of assay [11]: compound effects on lung adenocarcinoma cell viability – A549, calcein-AM fluorescence, 48 h, basal, profiling panel (AID 1162). Note: test concentration not given here. The conditions noted are these: higher = more signal.
A short description of assay [12]: compound effects on differentiated 3T3-L1 adipocyte viability – cell-based, 3T3-L1 adipocytes, calcein-AM fluorescence, 48 h, basal, profiling panel (AID 1163). Note: test concentration not given here. The conditions noted are these: 3T3-L1 adipocytes viability, higher = more signal.
The nature of assay [13]: compound effects on hepatocellular carcinoma cell viability – HepG2, calcein-AM fluorescence, 48 h, basal, profiling panel (AID 1164). Note: test concentration not given here. The conditions noted are these: higher = more signal.
Assay [14] can be described thus: compound effects on multiple myeloma cell viability – MM1S, calcein-AM fluorescence, 48 h, basal, profiling panel (AID 1165).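 Note: viability of MM1S multiple myeloma cells under basal unstimulated conditions; test concentration not given here.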 To be noted: higher = more signal.
The nature of assay [15]: calcein-AM signal in unstimulated myeloma cells – cell-based, calcein-AM fluorescence, 48 h, PK04 Diversity Set, profiling panel (AID 1166).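 Note: cells grown under basal conditions without added stimulus; test concentration not given here.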 The conditions noted are these: RPMI8226 myeloma viability, higher = more signal.
Assay [16] is described as follows: JC-1 mitochondrial signal, unstimulated HepG2 cells – cell-based, JC-1 fluorescence, 24 h, 100 nL compound, profiling panel (AID 1167). Note: test concentration not given here. To be noted: HepG2 mitochondrial potential, higher = more signal.
The nature of assay [17]: JC-1 mitochondrial signal, unstimulated adipocytes – cell-based, JC-1 fluorescence, 3T3-L1 adipocytes, 24 h, 100 nL compound, profiling panel (AID 1168). Note: test concentration not given here. The conditions noted are these: JC-1 mitochondrial fluorescence, higher = more signal, called active from +8 up or from −8 down.
The nature of assay [18]: JC-1 mitochondrial signal, unstimulated myeloma cells – cell-based, JC-1 fluorescence, RPMI8226, 24 h, 100 nL compound, profiling panel (AID 1169). Note: test concentration not given here. To be noted: JC-1 mitochondrial potential fluorescence, higher = more signal.
Assay [19] can be described thus: JC-1 mitochondrial signal, unstimulated MM1S myeloma – cell-based, JC-1 fluorescence, 24 h, 100 nL compound, profiling panel (AID 1170). Note: test concentration not given here. To be noted: MM1S mitochondrial potential, higher = more signal.
Assay [20] is described as follows: resazurin metabolic signal in A549 cells – cell-based, resazurin fluorescence, 24 h, PK04 Diversity Set, profiling panel (AID 1171). Note: test concentration not given here. The conditions noted are these: A549 viability, higher = more signal, called active from +8 up or from −8 down.

Chain of NADPH oxidase 4 (Homo sapiens) (Q9NPH5 whole entry, looked up): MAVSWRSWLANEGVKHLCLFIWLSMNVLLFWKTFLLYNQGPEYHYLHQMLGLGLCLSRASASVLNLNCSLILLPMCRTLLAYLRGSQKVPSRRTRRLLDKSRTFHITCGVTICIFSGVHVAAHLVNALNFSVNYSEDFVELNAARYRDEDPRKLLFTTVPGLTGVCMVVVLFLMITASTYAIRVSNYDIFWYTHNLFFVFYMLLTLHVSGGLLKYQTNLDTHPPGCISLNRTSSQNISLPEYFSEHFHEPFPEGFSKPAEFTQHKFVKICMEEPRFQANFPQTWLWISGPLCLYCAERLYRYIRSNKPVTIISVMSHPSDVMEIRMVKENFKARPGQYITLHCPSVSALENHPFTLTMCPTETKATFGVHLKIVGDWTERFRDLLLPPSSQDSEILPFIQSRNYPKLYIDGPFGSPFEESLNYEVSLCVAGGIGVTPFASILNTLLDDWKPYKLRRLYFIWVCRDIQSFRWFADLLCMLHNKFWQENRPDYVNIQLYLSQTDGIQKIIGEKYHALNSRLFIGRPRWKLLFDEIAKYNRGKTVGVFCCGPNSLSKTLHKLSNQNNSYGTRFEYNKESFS
Chain of NADPH oxidase 2 (Homo sapiens) (P04839 whole entry, looked up): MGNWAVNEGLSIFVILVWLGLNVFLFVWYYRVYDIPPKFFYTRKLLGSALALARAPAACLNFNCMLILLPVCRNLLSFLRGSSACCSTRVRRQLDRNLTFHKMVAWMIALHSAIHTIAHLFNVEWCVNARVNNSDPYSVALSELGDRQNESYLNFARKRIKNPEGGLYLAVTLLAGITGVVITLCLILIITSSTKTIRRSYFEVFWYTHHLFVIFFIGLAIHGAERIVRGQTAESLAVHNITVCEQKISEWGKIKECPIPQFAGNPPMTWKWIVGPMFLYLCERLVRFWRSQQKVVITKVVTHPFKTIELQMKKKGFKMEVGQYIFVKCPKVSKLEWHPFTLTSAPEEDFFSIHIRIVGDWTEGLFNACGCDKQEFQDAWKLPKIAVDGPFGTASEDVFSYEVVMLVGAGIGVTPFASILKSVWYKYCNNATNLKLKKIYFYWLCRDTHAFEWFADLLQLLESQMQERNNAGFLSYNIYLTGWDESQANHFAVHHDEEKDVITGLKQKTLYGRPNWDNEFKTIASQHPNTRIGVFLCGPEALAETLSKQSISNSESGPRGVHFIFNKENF
Chain of NADPH oxidase 5 (Homo sapiens) (Q96PH1 whole entry, looked up): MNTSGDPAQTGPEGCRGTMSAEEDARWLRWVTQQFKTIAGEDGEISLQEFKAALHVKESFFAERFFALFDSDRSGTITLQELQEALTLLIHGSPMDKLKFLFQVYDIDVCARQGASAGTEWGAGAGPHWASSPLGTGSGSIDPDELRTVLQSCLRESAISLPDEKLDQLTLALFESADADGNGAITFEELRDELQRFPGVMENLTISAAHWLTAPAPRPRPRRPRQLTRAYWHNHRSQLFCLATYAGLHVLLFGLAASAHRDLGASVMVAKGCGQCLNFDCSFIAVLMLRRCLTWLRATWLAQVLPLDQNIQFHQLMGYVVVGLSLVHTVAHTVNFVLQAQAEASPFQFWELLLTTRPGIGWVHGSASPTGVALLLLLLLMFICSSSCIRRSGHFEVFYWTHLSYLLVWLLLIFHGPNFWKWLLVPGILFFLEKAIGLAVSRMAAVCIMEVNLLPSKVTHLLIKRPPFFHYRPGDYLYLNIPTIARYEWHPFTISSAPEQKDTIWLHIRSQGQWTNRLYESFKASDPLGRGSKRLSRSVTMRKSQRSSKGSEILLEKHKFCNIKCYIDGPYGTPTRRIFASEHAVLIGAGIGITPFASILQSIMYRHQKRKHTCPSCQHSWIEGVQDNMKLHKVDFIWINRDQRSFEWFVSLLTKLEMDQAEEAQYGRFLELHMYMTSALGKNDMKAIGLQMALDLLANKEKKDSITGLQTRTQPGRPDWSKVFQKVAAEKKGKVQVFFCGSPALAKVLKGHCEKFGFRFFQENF

With `[N-]=[N+]=Nc1ccccc1C[C@]1(C(=O)N2CCCCC2)COC(c2ccc(OCCCO)cc2)=N1`, the z-score was 0.891 (inactive) in assay [1]; 23.1 (active) in assay [3]; 9.64 (active) in [4]; 3.34 (inactive) in assay [5]; 1.77 (inactive) in assay [6]; -0.391 in assay [7]. The z-score is -4.46 (inactive) in assay [8]; -0.826 (inactive) in assay [9]; -1.79 in assay [10]; -0.611 in [11]; 0.761 in assay [12]; -0.328 in assay [13]. The z-score was -3.52 in assay [14]; -4.33 in assay [15]; -0.676 in assay [16]; 0.00722 (inactive) in [17]; -1.3 in assay [18]; -2.03 in assay [19]. The z-score in [20] was 1.85 (inactive). Moreover, the composite z-score in [2] turned out to be 0.371.
As to `COC(=O)[C@@]1(Cc2ccc(OC)cc2)[C@H]2c3cc(C(=O)N4CCCC4)n(Cc4nc5ccccc5[nH]4)c3C[C@H]2CN1C(=O)c1ccccc1`, the z-score in assay [1] is -0.945 (inactive); in assay [3] it was 6.92 (inactive); in assay [4], 1.2 (inactive); in [5], 2.04 (inactive); in assay [6], 1.03 (inactive); in [7], -0.0242. Further, the z-score was -0.034 (inactive) in assay [8]; -0.0265 (inactive) in assay [9]; -3.27 in [10]; -0.43 in [11]; 0.685 in [12]; -0.44 in [13]. For the same compound, the z-score is -2.01 in [14]; -2.35 in assay [15]; -0.128 in assay [16]; -0.773 (inactive) in assay [17]; -0.764 in assay [18]; -0.816 in assay [19]. In addition, the z-score in assay [20] is 0.161 (inactive). The compound further came in with a composite z-score in [2] of 0.388.
Consider `COC(=O)C[C@H]1O[C@@H](CCc2ccccc2)[C@@H](C)[C@@H]1[Si](C)(C)c1ccc(OC)cc1`, for which the z-score in [1] was -0.95 (inactive); in assay [3], 2.54 (inactive); in assay [4], 0.719 (inactive); in assay [5], -0.0062 (inactive); in assay [6], -0.0887 (inactive); in assay [7], 0.0216. The z-score is 1.34 (inactive) in assay [8]; -0.0337 (inactive) in assay [9]; -2.06 in assay [10]; 1.47 in assay [11]; 1.27 in assay [12]; -0.755 in [13]. In addition, the z-score is -0.843 in assay [14]; -3.97 in assay [15]; 0.453 in assay [16]; -0.0941 (inactive) in [17]; -1.12 in assay [18]; -0.0681 in assay [19]. In addition, the z-score in [20] was 0.989 (inactive). For the same compound, in assay [2], the composite z-score was -0.188.
For the compound `OB1C=CCC(CCc2ccccc2)O1` (stereo not given), the z-score in [1] was 3.28 (inactive); in assay [3] it was -0.263 (inactive); in [4] it was -0.649 (inactive); in assay [5], -1.32 (inactive); in assay [6], -2.19 (inactive); in assay [7] it was 0.946. Further, the z-score in assay [8] was -1.05 (inactive); in assay [9], 0.69 (inactive); in assay [10], 1.22; in assay [11], 0.345; in assay [12], 0.638; in assay [13] it was 0.36. Besides, the z-score in [14] was 0.293; in assay [15], 0.364; in assay [16], 1.39; in assay [17], 0.244 (inactive); in [18], -0.855; in assay [19] it was 0.954. Further, the z-score in assay [20] is -1.01 (inactive). Also, in [2], the composite z-score is -0.0651.
In the case of `C=CC[C@]1(C(=O)N2CCOCC2)N=C(c2ccc(OCCCO)cc2)O[C@H]1c1ccccc1N=[N+]=[N-]`, the z-score is 0.65 (inactive) in assay [1]; 33.6 (active) in [3]; 29.5 (active) in [4]; 3.29 (inactive) in assay [5]; 7.61 (inactive) in assay [6]; 2.04 in assay [7]. Besides, the z-score in [8] was -1.82 (inactive); in [9] it was 0.451 (inactive); in assay [10] it was -2.56; in assay [11], 0.0797; in [12] it was 0.816; in assay [13] it was -0.0586. For the same compound, the z-score in assay [14] is -0.094; in [15] it was -1.8; in assay [16], 1.23; in assay [17], 1.17 (inactive); in assay [18], -0.733; in assay [19], -1.44. Besides, the z-score in assay [20] was -0.441 (inactive). Besides, the composite z-score in assay [2] amounted to 0.448.
